Experimental data reported in PubChem BioAssay (NCI).
About 79,000 compounds went through this panel and 15% of them were active in at least one assay; those are over-represented in the sample as a whole. A number with no mark means an inactive call. Active and inactive are the calls of the source. Rule as the data show it: active = growth inhibition above about 70%; inactive = the rest.

Key:
[1] = NCI Yeast Anticancer Drug Screen. Data for the rad50 strain (AID 155);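 also: 0% = growth of vehicle-only cultures of the same strain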; settings: S. cerevisiae rad50 strain growth inhibition, hits give high values
Outline: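 Inhibition values express reduced yeast growth in compound-treated cultures relative to vehicle-treated controls.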

[2] = NCI Yeast Anticancer Drug Screen. Data for the mec2-1 strain (AID 157); settings: S. cerevisiae mec2-1 strain, hits give high values
Outline: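 Strain: mec2-1 (DNA repair/cell cycle alteration). Compound exposure, then growth measured; inhibition expressed relative to vehicle.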

[3] = NCI Yeast Anticancer Drug Screen. Data for the sgs1 mgt1 strain (AID 161);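 also: 0% = growth of cultures given vehicle only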; settings: S. cerevisiae sgs1 mgt1 strain, hits give high values
Outline: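 Test agents were incubated with a DNA-repair-mutant yeast strain. Growth was then read and compared against vehicle-treated controls.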

[4] = NCI Yeast Anticancer Drug Screen. Data for the cln2 rad14 strain (AID 165);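 also: 0% = growth equal to vehicle treated cultures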; settings: S. cerevisiae cln2 rad14 strain, hits give high values
Outline: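 Compounds are applied to the cln2 rad14 yeast strain, and growth is then compared with that of vehicle-treated cultures to give inhibition.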

[5] = NCI Yeast Anticancer Drug Screen. Data for the bub3 strain (AID 167); settings: S. cerevisiae bub3 mutant strain, hits give high values
Outline: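 Steps: expose the mutant yeast strain to compound; grow alongside vehicle-treated cultures; measure growth; express inhibition against the vehicle cultures.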

[6] = NCI Yeast Anticancer Drug Screen. Data for the mlh1 rad18 strain (AID 175); settings: S. cerevisiae mlh1 rad18 strain growth inhibition, hits give high values
Outline: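 Read-out is yeast growth inhibition, calculated against vehicle-only controls. The compound was applied to a strain engineered with DNA damage repair alterations.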

[7] = at 5.0 µM (retest, dose inferred, filed as 0.5)
[8] = at 50.0 µM (retest, dose inferred, filed as 5.0)

Which results are given for `COc1cc2c(cc1OC)-c1nc(Nc3ccccc3)sc1CC2`?
growth inhibition [1, 7]: -6%; growth inhibition [1, 8]: 92% (active); growth inhibition ([1]; at 50.0 µM): 43.4%; growth inhibition [2, 7]: -1%; growth inhibition [2, 8]: 94% (active); growth inhibition ([2]; at 50.0 µM): 86.7% (active); growth inhibition [3, 7]: -3%; growth inhibition [3, 8]: 88% (active); growth inhibition ([3]; at 50.0 µM): 82% (active); growth inhibition [4, 7]: 5%; growth inhibition [4, 8]: 88% (active); growth inhibition ([4]; at 50.0 µM): 29.1%; growth inhibition [5, 7]: 1%; growth inhibition [5, 8]: 92% (active); growth inhibition ([5]; at 50.0 µM): 78.5% (active); growth inhibition [6, 7]: -4%; growth inhibition [6, 8]: 95% (active); growth inhibition ([6]; at 50.0 µM): 93% (active)

Which results are given for `c1ccc(NN=C(c2ccccc2)c2ccccc2)cc1`?
growth inhibition [1, 7]: -2%; growth inhibition [1, 8]: 76% (active); growth inhibition ([1]; at 50.0 µM): 94.2% (active); growth inhibition [2, 7]: -17%; growth inhibition [2, 8]: 55%; growth inhibition ([2]; at 50.0 µM): 94.3% (active); growth inhibition [3, 7]: 7%; growth inhibition [3, 8]: 68%; growth inhibition ([3]; at 50.0 µM): 95.8% (active); growth inhibition [4, 7]: 1%; growth inhibition [4, 8]: 63%; growth inhibition ([4]; at 50.0 µM): 91.8% (active); growth inhibition [5, 7]: 12%; growth inhibition [5, 8]: 83% (active); growth inhibition ([5]; at 50.0 µM): 93.8% (active); growth inhibition [6, 7]: 12%; growth inhibition [6, 8]: 91% (active); growth inhibition ([6]; at 50.0 µM): 95.2% (active)

Which growth inhibition [1, 7] does the source give for `O=[N+]([O-])/C(C(Cl)=C(Cl)Cl)=C(/Sc1ccccc1)N1CCCCC1` here?
Its growth inhibition is -3%.

And the growth inhibition [1, 8]?
The growth inhibition was 97% (active).

What about the growth inhibition ([1]; at 50.0 µM) of the same compound?
Its growth inhibition is 84.9% (active).

What about the growth inhibition [2, 7] of the same compound?
Its growth inhibition is 3%.

And the growth inhibition [2, 8]?
Its growth inhibition is 95% (active).

What about the growth inhibition ([2]; at 50.0 µM) of the same compound?
The growth inhibition was 88.5% (active).

And the growth inhibition [3, 7]?
Its growth inhibition is -17%.

And the growth inhibition [3, 8]?
Its growth inhibition is 93% (active).

And the growth inhibition ([3]; at 50.0 µM)?
Its growth inhibition is 77.6% (active).

What about the growth inhibition [4, 7] of the same compound?
Its growth inhibition is -7%.

And the growth inhibition [4, 8]?
Its growth inhibition is 95% (active).

What about the growth inhibition ([4]; at 50.0 µM) of the same compound?
Its growth inhibition is 85.2% (active).

What about the growth inhibition [5, 7] of the same compound?
Its growth inhibition is -19%.

What about the growth inhibition [5, 8] of the same compound?
The growth inhibition was 96% (active).

What about the growth inhibition ([5]; at 50.0 µM) of the same compound?
Its growth inhibition is 86.1% (active).

What about the growth inhibition [6, 7] of the same compound?
The growth inhibition was -3%.

And the growth inhibition [6, 8]?
The growth inhibition was 96% (active).

And the growth inhibition ([6]; at 50.0 µM)?
Its growth inhibition is 77.9% (active).

Which growth inhibition [1, 7] does the source give for `O=C1CC(=Nc2ccc([N+](=O)[O-])cc2)NN1c1c(Cl)cc(Cl)cc1Cl` here?
The growth inhibition was -20%.

What about the growth inhibition [1, 8] of the same compound?
Its growth inhibition is 47%.

And the growth inhibition ([1]; at 50.0 µM)?
The growth inhibition was 90.7% (active).

And the growth inhibition [2, 7]?
Its growth inhibition is -24%.

What about the growth inhibition [2, 8] of the same compound?
The growth inhibition was 69%.

What about the growth inhibition ([2]; at 50.0 µM) of the same compound?
Its growth inhibition is 92% (active).

What about the growth inhibition [3, 7] of the same compound?
Its growth inhibition is -15%.

And the growth inhibition [3, 8]?
The growth inhibition was 96% (active).

And the growth inhibition ([3]; at 50.0 µM)?
The growth inhibition was 92.7% (active).

What about the growth inhibition [4, 7] of the same compound?
The growth inhibition was -15%.

What about the growth inhibition [4, 8] of the same compound?
Its growth inhibition is 57%.

What about the growth inhibition ([4]; at 50.0 µM) of the same compound?
The growth inhibition was 89.4% (active).

What about the growth inhibition [5, 7] of the same compound?
The growth inhibition was -24%.

What about the growth inhibition [5, 8] of the same compound?
Its growth inhibition is 95% (active).

And the growth inhibition ([5]; at 50.0 µM)?
The growth inhibition was 91.7% (active).

What about the growth inhibition [6, 7] of the same compound?
Its growth inhibition is -65%.

What about the growth inhibition [6, 8] of the same compound?
The growth inhibition was 89% (active).

What about the growth inhibition ([6]; at 50.0 µM) of the same compound?
The growth inhibition was 89.5% (active).

With `O=C(O)/C=C/CCC1SCC2NC(=O)NC21` (configuration not stated) as the compound, how does the growth inhibition [1, 7] read?
Its growth inhibition is 96% (active).

And the growth inhibition [1, 8]?
The growth inhibition was 96% (active).

What about the growth inhibition ([1]; at 50.0 µM) of the same compound?
The growth inhibition was 80.3% (active).

And the growth inhibition [2, 7]?
The growth inhibition was 98% (active).

And the growth inhibition [2, 8]?
The growth inhibition was 97% (active).

What about the growth inhibition ([2]; at 50.0 µM) of the same compound?
The growth inhibition was 84.2% (active).

What about the growth inhibition [3, 7] of the same compound?
The growth inhibition was 96% (active).

What about the growth inhibition [3, 8] of the same compound?
Its growth inhibition is 96% (active).

What about the growth inhibition ([3]; at 50.0 µM) of the same compound?
Its growth inhibition is 88.3% (active).

And the growth inhibition [4, 7]?
Its growth inhibition is 94% (active).

What about the growth inhibition [4, 8] of the same compound?
The growth inhibition was 95% (active).

And the growth inhibition ([4]; at 50.0 µM)?
The growth inhibition was 84% (active).

And the growth inhibition [5, 7]?
The growth inhibition was 97% (active).

What about the growth inhibition [5, 8] of the same compound?
The growth inhibition was 97% (active).

What about the growth inhibition ([5]; at 50.0 µM) of the same compound?
The growth inhibition was 87.5% (active).

And the growth inhibition [6, 7]?
Its growth inhibition is 96% (active).

And the growth inhibition [6, 8]?
The growth inhibition was 96% (active).

What about the growth inhibition ([6]; at 50.0 µM) of the same compound?
Its growth inhibition is 83% (active).

Which results are given for `Cc1cccc2c(CC(=O)O)c[nH]c12`?
growth inhibition [1, 7]: 60%; growth inhibition [1, 8]: 98% (active); growth inhibition ([1]; at 50.0 µM): 99.2% (active); growth inhibition [2, 7]: 76% (active); growth inhibition [2, 8]: 99% (active); growth inhibition ([2]; at 50.0 µM): 99.5% (active); growth inhibition [3, 7]: 67%; growth inhibition [3, 8]: 99% (active); growth inhibition ([3]; at 50.0 µM): 99.6% (active); growth inhibition [4, 7]: 73% (active); growth inhibition [4, 8]: 99% (active); growth inhibition ([4]; at 50.0 µM): 99.2% (active); growth inhibition [5, 7]: 93% (active); growth inhibition [5, 8]: 97% (active); growth inhibition ([5]; at 50.0 µM): 99.4% (active); growth inhibition [6, 7]: 92% (active); growth inhibition [6, 8]: 98% (active); growth inhibition ([6]; at 50.0 µM): 99.3% (active)

What does the source list for `O=C(c1ccccc1)C(Br)C(Br)c1ccc(Cl)c(Cl)c1` (configuration not stated)?
growth inhibition [1, 7]: 67%; growth inhibition [1, 8]: 96% (active); growth inhibition ([1]; at 50.0 µM): -8.65%; growth inhibition [2, 7]: 69%; growth inhibition [2, 8]: 98% (active); growth inhibition ([2]; at 50.0 µM): 24.3%; growth inhibition [3, 7]: 92% (active); growth inhibition [3, 8]: 97% (active); growth inhibition ([3]; at 50.0 µM): 60.1%; growth inhibition [4, 7]: 39%; growth inhibition [4, 8]: 97% (active); growth inhibition ([4]; at 50.0 µM): -16.2%; growth inhibition [5, 7]: 87% (active); growth inhibition [5, 8]: 98% (active); growth inhibition ([5]; at 50.0 µM): 13.1%; growth inhibition [6, 7]: 73% (active); growth inhibition [6, 8]: 97% (active); growth inhibition ([6]; at 50.0 µM): 77.8% (active)

What does the source list for `CC(C)OC(=O)c1ccccc1C(=C1C=C(Br)C(=O)C(Br)=C1)c1cc(Br)c(O)c(Br)c1`?
growth inhibition [1, 7]: 85% (active); growth inhibition [1, 8]: 95% (active); growth inhibition ([1]; at 50.0 µM): 90.7% (active); growth inhibition [2, 7]: 88% (active); growth inhibition [2, 8]: 98% (active); growth inhibition ([2]; at 50.0 µM): 91.9% (active); growth inhibition [3, 7]: 70% (active); growth inhibition [3, 8]: 95% (active); growth inhibition ([3]; at 50.0 µM): 90.9% (active); growth inhibition [4, 7]: 96% (active); growth inhibition [4, 8]: 97% (active); growth inhibition ([4]; at 50.0 µM): 88.2% (active); growth inhibition [5, 7]: 94% (active); growth inhibition [5, 8]: 97% (active); growth inhibition ([5]; at 50.0 µM): 91% (active); growth inhibition [6, 7]: 96% (active); growth inhibition [6, 8]: 96% (active); growth inhibition ([6]; at 50.0 µM): 90.5% (active)

Which results are given for `CN(C)CCCNc1c(C#N)[n+]([O-])c2cc(Cl)ccc2[n+]1[O-]`?
growth inhibition [1, 7]: 59%; growth inhibition [1, 8]: 93% (active); growth inhibition ([1]; at 50.0 µM): 66.7%; growth inhibition [2, 7]: 72% (active); growth inhibition [2, 8]: 93% (active); growth inhibition ([2]; at 50.0 µM): 43.5%; growth inhibition [3, 7]: 60%; growth inhibition [3, 8]: 90% (active); growth inhibition ([3]; at 50.0 µM): 61.9%; growth inhibition [4, 7]: 70% (active); growth inhibition [4, 8]: 90% (active); growth inhibition ([4]; at 50.0 µM): 45.6%; growth inhibition [5, 7]: 88% (active); growth inhibition [5, 8]: 94% (active); growth inhibition ([5]; at 50.0 µM): 60%; growth inhibition [6, 7]: 80% (active); growth inhibition [6, 8]: 93% (active); growth inhibition ([6]; at 50.0 µM): 68.8%
